# This is part of a sample that, as a whole, favours compounds with a hit. Of some 83,000 tested, about 20% had one in any assay.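 Plates (96-well) were seeded with cells, treated with compound at one concentration, and incubated for 48 hours before percent growth was determined.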 Values without a mark were called inactive. The source made the active and inactive calls. The calls were made as follows: active = growth percent below 10; inactive = the rest.
# System: HCT-116 colon
# Assay: NCI-60 one-dose screen, 48 h (100 = growth as untreated, 0 = no growth, -100 = all killed)
# Conditions: 10 µM unless noted
row,SMILES,growth
1,O=S(=O)(c1ccccc1)N1CCCN(c2nc(-c3ccccc3)nc3nc(-c4ccccc4)oc23)CC1,89.5%
2,Cc1cc2oc(=O)cc(CP(=O)(O)O)c2cc1O,100%
3,COC(=O)c1ccc2c(c1)c1c(C)c3ccncc3c(C)c1n2C,10.9%
4,CCOC(=O)N1CCN(S(=O)(=O)c2oc(-c3ccc(Cl)cc3)nc2C#N)CC1,14.1%
5,CC(CN)[C@@H]1CC[C@]2(CO)CC[C@]3(C)[C@H](CC[C@@H]4[C@@]5(C)CCC(N)C(C)(C)[C@@H]5CC[C@]43C)[C@@H]12 (some centres undefined),-81.2% (active)
6,C=CC1(C)C(O[Si](C)(C)C(C)(C)C)CC2C3OC(=O)NC31c1cccc3c1[C@H](C(=O)N3C)C2(C)C (some centres undefined),38.6%
7,O=C1/C(=C/c2ccc(C(F)(F)F)cc2)COc2ccc(O)c(O)c21,-35.5% (active)
8,Cc1ccccc1CNc1c2ccccc2nc2ccccc12,7.9% (active)
9,CCCCC(=O)Nc1ncc(Cc2ccccc2Cl)s1,21.2%
10,C=CCn1c(SCC(=O)Nc2ccc(C(=O)/C=C/c3cc(OC)c(OC)c(OC)c3)cc2)nnc1-c1cc(-c2ccc(OC)cc2)nc2ccccc12,67.8%
11,N#Cc1c(NC(=O)c2cccs2)[n+]([O-])c2ccc(Cl)cc2[n+]1[O-],79.8%
12,CCOC(=O)c1c2c(n3c1NCC3)-c1ccccc1C2=O,103%
13,COc1ccc(NC(=O)c2cccc(C3CCc4c(cc(OC)c(OC)c4OC)O3)c2)cc1 (centres undefined),14.6%
14,C[C@@H](CO)[C@@H]1CC[C@]2(C(=O)N3CCN(C)CC3)CC[C@]3(C)[C@H](CC[C@@H]4[C@@]5(C)CC[C@H](O)C(C)(C)[C@@H]5CC[C@]43C)[C@@H]12,16.7%
15,COc1ccc(NC(=O)c2ccc(C(=O)Nc3ccc(OC)cc3OC)cc2)c(OC)c1,78.1%
16,CCN(CC)CCCC(C)Nc1ccc2cc(OC)ccc2n1 (centres undefined),102%
17,CCN(C(=O)N1CCN(c2cc3c(cc2F)c(=O)c(C(=O)O)cn3C2CC2)CC1)c1nc(-c2ccc(C)cc2)cs1,12.4%
18,CCOC(=O)n1cc(-c2nonc2-c2cn(C)c3ccccc23)c2ccccc21,22.3%
19,O=C1c2cccnc2C(=O)c2c1c(C(=O)OCCCN1CCCCC1)c1ccccn21,-20.3% (active)
20,Cc1ccc(Nc2nc(-c3ccc(F)cc3)c(C#N)c(=O)n2C)cc1,53.4%

row,SMILES,growth
1,COc1cc(/C=C2\C(=O)N(c3c(Cl)cccc3Cl)c3ccccc32)cc(OC)c1OCCCCCCn1c2ccccc2c(=O)c2ccccc21,95.9%
2,CSCCC(NC(=O)c1ccccc1)C(=O)N/N=C1\S/C(=C/c2ccc(Cl)cc2)C(=O)N1C (centres undefined),55.2%
3,CC1(C)CCC(S(=O)(=O)c2ccc3c(c2)/C(=N\O)c2cc(S(=O)(=O)N4CCN(c5ccc(F)cc5O)CC4)ccc2-3)CC1,-96.6% (active)
4,Cc1cscc(C)c1=S,61.2%
5,O=C(O)C1CN(c2cccc(Cl)c2)N(c2cccc(Cl)c2)C1=O (centres undefined),97.4%
6,CCNC(=O)Oc1ccc(/C(=C(/C)Cc2ccc(OC)cc2)c2ccc(OCCN3CCCC3)cc2)cc1,44%
7,CC[C@H](C)[C@H](NC(=O)[C@H](CCCNC(=N)N)NC(=O)[C@H](Cc1c[nH]c2ccccc12)NC(=O)[C@@H](NC(=O)[C@H](CCCCN)NC(=O)[C@H](CCCCN)NC(=O)[C@@H](NC(=O)[C@@H](NC(=O)[C@@H](NC(=O)[C@H](CCCCN)NC(=O)[C@H](Cc1ccccc1)NC(=O)[C@H](CCCCN)NC(=O)[C@H](CCCCN)NC(=O)[C@H](Cc1ccccc1)NC(=O)[C@@H](NC(=O)[C@@H](N)CCCCN)[C@@H](C)CC)[C@@H](C)O)[C@@H](C)CC)[C@@H](C)CC)C(C)C)C(=O)N[C@@H](Cc1ccccc1)C(=O)NCC(=O)N[C@@H](CCCNC(=N)N)C(=O)N[C@@H](Cc1ccccc1)C(N)=O,-3.28% (active)
8,CC1O[C@@H]2C[C@@](O)([C@H]1O)n1c3ccccc3c3c4c(c5c6ccccc6n2c5c31)C(=O)NC4=O (some centres undefined),15.6%
9,Cc1nc2sc(C(=O)Nc3cccc(Cl)c3)c(N)c2cc1C(O)c1ccccc1 (centres undefined),13.9%
10,CC(C(=O)O)n1c(O)c(C=Nc2cccnc2)sc1=S (centres undefined),89.4%
11,O=C(N/N=C/c1ccc(Cl)cc1Cl)c1ccc2nc(-c3ccc(Cl)cc3)[nH]c2c1,-1.88% (active)
12,O=C(Cn1nnc([N+](=O)[O-])n1)c1ccccc1,60%
13,O=C1NC(=Nc2ccc(O)cc2)S/C1=C\c1cccs1,32.9%
14,NC(=O)c1ccc(NC(=O)c2oc3ccccc3c2-c2cnn(-c3ccccc3)c2)cc1,9.74% [50 µM] (active)
15,CCOC(=O)/C=C/c1c(C)[nH]c(=O)[nH]c1=O,53%
16,Cc1cccc(NC(=O)CSc2nc3ccc([N+](=O)[O-])cc3[nH]2)c1,70%
17,NS(=O)(=O)c1ccc(N/C=C/C(=O)c2cc3ccccc3oc2=O)cc1,97.1%
18,C=CC(C)(O)CC/C=C(\CO)C(=O)OC1C(C)OC(O[C@](C)(C=C)CC/C=C(\CO)C(=O)O[C@H]2C[C@@]3(C(=O)OC4OC(CO)C(O)C(O)C4OC4OC(C)C(OC5OC(CO)C(O)C5O)C(OC5OC(CO)C(O)C(O)C5O)C4O)C(CC2(C)C)C2=CCC4[C@@]5(C)CC[C@H](OC6OC(COC7OC(C)C(O)C(O)C7OC7OCC(O)C(O)C7O)C(O)C(O)C6NC(C)=O)C(C)(C)C5CC[C@@]4(C)[C@]2(C)C[C@H]3O)C(O)C1O (some centres undefined),6.13% (active)
19,Nc1nc(C(=O)N/N=C/c2ccc(N3CCOCC3)cc2)nn1-c1ccc(S(N)(=O)=O)cc1,101%

# — PubChem BioAssay (NCI)
